Reference: PubChem BioAssay AID1159580 (chemical genetic matrix, 2015)
Several values for one entry are separate records, joined by “and”; a condition that tells them apart may be missing. Identical values can stand only once. In all, about 5,500 compounds went through this assay and about 2,000 (36%) were called active. Another 18% or so got no clear call; they are omitted. Cut-off read from the data, not from the text of the source: active = normalized growth mostly below about 0.91 (no sharp cut-off); inconclusive = no clear call, values can overlap the other calls; inactive = mostly above about 0.92. The list shows a part of the results.

Test: chemical genetic growth profiling, strain panel (AID 1159580);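 note: tested at 20 µM; growth read once vehicle control cultures reached saturation at 30 °C; 1 = growth at the plate median or of vehicle wells; lower values mean less growth of the strain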
Conditions: S. cerevisiae deletion strains, growth OD

Measured: normalized growth

CC(CCC(=O)O)[C@H]1CCC2C3CC[C@@H]4CC(=O)CC[C@]4(C)C3C=C[C@@]21C (stereo not given in full)
active: locus YDL035C, strain GPR1, active compounds read low 0.832 | locus YGL078C, strain dbp3, active compounds read low 0.87 | locus YKL009W, strain mrt4, active compounds read low 0.809 | locus YOR184W, strain ser1, active compounds read low 0.795
inactive: locus YBR021W, strain FUR4, active compounds read low 0.906 | locus YBR229C, strain ROT2, active compounds read low 1.03 | locus YCL029C, strain bik1, active compounds read low 0.984 | locus YDL074C, strain BRE1, active compounds read low 0.992 | locus YDL101C, strain DUN1, active compounds read low 1.02 | locus YDL185W, strain tfp1, active compounds read low 1.02 | locus YDL192W, strain arf1, active compounds read low 1 | locus YDR101C, strain arx1, active compounds read low 0.967 | locus YDR162C, strain NBP2, active compounds read low 0.999 | locus YDR318W, strain mcm21, active compounds read low 0.982 | locus YDR388W, active compounds read low 1.01 | locus YDR502C, strain sam2, active compounds read low 0.928 | locus YEL061C, strain CIN8, active compounds read low 1.03 | locus YER110C, active compounds read low 1.05 | locus YER155C, strain BEM2, active compounds read low 1.06 | locus YER167W, strain BCK2, active compounds read low 1.05 | locus YGL086W, strain mad1, active compounds read low 0.971 | locus YGL248W, strain PDE1, active compounds read low 0.963 | locus YGR078C, strain PAC10, active compounds read low 1.02 | locus YGR135W, strain pre9, active compounds read low 0.953 | locus YGR229C, strain SMI1, active compounds read low 0.904 | locus YGR252W, strain gcn5, active compounds read low 0.779 | locus YHR030C, strain SLT2, active compounds read low 1.06 and 0.918 | locus YHR079C, strain IRE1 (second series), active compounds read low 1.03 | locus YHR079C, strain IRE1, active compounds read low 0.944 | locus YHR094C, strain hxt1, active compounds read low 1.03 | locus YHR129C, strain ARP1, active compounds read low 1.04 | locus YHR200W, strain rpn10, active compounds read low 1.03 | locus YIL066C, strain RNR3, active compounds read low 1.02 | locus YIL073C, strain SPO22, active compounds read low 0.955 | locus YIL125W, strain kgd1, active compounds read low 0.98 | locus YIR030C, strain dcg1, active compounds read low 1.02 | locus YJL095W, strain BCK1, active compounds read low 0.959 and 0.937 | locus YJL134W, strain LCB3, active compounds read low 1.05 | locus YJL168C, strain set2, active compounds read low 1.03 | locus YJL187C, strain SWE1 (second series), active compounds read low 0.986 | locus YJR043C, strain POL32, active compounds read low 0.985 | locus YJR066W, strain TOR1, active compounds read low 0.893 | locus YKL068W, active compounds read low 1.04 | locus YKL085W, strain MDH1 (second series), active compounds read low 1.03 | locus YKL085W, strain MDH1, active compounds read low 1.03 | locus YKL190W, strain CNB1, active compounds read low 1.04 | locus YKR001C, strain vps1, active compounds read low 0.955 | locus YLR039C, strain RIC1, active compounds read low 0.953 | locus YLR058C, strain SHM2, active compounds read low 1.01 | locus YLR102C, strain apc9, active compounds read low 1.03 | locus YLR113W, strain HOG1, active compounds read low 0.882 | locus YLR262C, strain YPT6, active compounds read low 0.895 | locus YLR268W, strain sec22, active compounds read low 0.949 | locus YLR330W, strain CHS5, active compounds read low 1.04 | locus YLR342W, strain FKS1 (second series), active compounds read low 0.87 | locus YLR371W, strain rom2, active compounds read low 1.05 | locus YLR418C, strain cdc73, active compounds read low 0.889 | locus YML016C, strain PPZ1, active compounds read low 1.04 | locus YML032C, strain rad52, active compounds read low 0.959 | locus YML124C, strain tub3, active compounds read low 1.04 | locus YMR078C, strain ctf18, active compounds read low 1.03 | locus YMR223W, strain ubp8, active compounds read low 0.969 | locus YMR307W, strain GAS1, active compounds read low 0.875 | locus YNL067W, strain RPL9B, active compounds read low 0.971 | locus YNL153C, strain GIM3, active compounds read low 0.966 | locus YNL183C, strain NPR1, active compounds read low 0.883 | locus YNL233W, strain BNI4, active compounds read low 1.02 | locus YNL250W, strain rad50, active compounds read low 1 | locus YNL271C, strain bni1, active compounds read low 0.992 | locus YNL298W, strain CLA4, active compounds read low 0.926 | locus YNL307C, strain MCK1, active compounds read low 1.02 | locus YNL322C, strain KRE1, active compounds read low 1.04 | locus YNR052C, strain pop2, active compounds read low 0.931 | locus YOL006C, strain TOP1, active compounds read low 0.944 | locus YOL012C, strain htz1 1.95 | locus YOL147C, strain pex11, active compounds read low 1.03 | locus YOR061W, strain CKA2, active compounds read low 1.01 | locus YOR069W, strain VPS5, active compounds read low 1.02 | locus YOR136W, strain idh2, active compounds read low 1.03 | locus YOR144C, strain elg1, active compounds read low 0.988 | locus YOR231W, strain MKK1, active compounds read low 0.913 | locus YOR316C, strain cot1, active compounds read low 1.03 | locus YPL055C, strain LGE1, active compounds read low 1.01 | locus YPL241C, strain CIN2, active compounds read low 1.04 | locus YPL256C, strain CLN2, active compounds read low 0.963 | locus YPR119W, strain clb2, active compounds read low 1.05 | locus YPR141C, strain kar3, active compounds read low 1.05 | locus YPR163C, strain tif3, active compounds read low 1 | locus YPR167C, strain met16, active compounds read low 1.01 | strain wtn01, active compounds read low 0.931
